# aSyn UTR inh = MLPCN primary screen, SNCA 5' untranslated region; alpha-synuclein 5'UTR reporter, inhibitor activity; inhibition, % (tested at 7.5 µM); 300,000 compounds, 0.82% hits; AID 1813; in the data active means inhibition above about 60%;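 further: H4 neuroglioblastoma cells stably carrying SNCA 5'UTR luciferase fusion; 0% = DMSO wells and 100% = positive control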
# KLF5 inhibitor = inhibitors of KLF5 expression; DLD-1 KLF5 promoter-luciferase reporter, luminescence; inhibition, % at 5 µM; 290,000 compounds, 0.23% hits; AID 1700;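 active means inhibition above a per-plate limit of that plate's mean compound inhibition plus 3 SD, cut at about 60% in these data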;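 further: 0% = DMSO wells and 100% = LY294002 at 200 µM; higher means less KLF5 promoter-driven luciferase light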
# 697 NFkB inh = inhibitors of the PMA/ionomycin-induced NF-kB reporter in 697 B cells. inhibition, % at 4 µM. 697 B-cell NF-kB luciferase reporter, 16 h. 330,000 compounds, 0.33% hits; in the data active means inhibition above about 35%
# Jurkat NFkB inh = inhibitors of the PMA/ionomycin-induced NF-kB reporter in Jurkat cells; PMA/ionomycin-induced NF-kB luciferase reporter, luminescence; 330,000 compounds, 0.53% hits; inhibition, % at 4 µM; AID 435003; in the data active means inhibition above about 50%
# Gli-Sufu antag = blocks Gli-Sufu signaling in a luciferase reporter. Sufu-KO-LIGHT fibroblasts, Gli luciferase reporter luminescence. inhibition, % at 5 µM. 340,000 compounds, 0.74% hits;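 active means inhibition above about 55%, limit read from the data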;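 further: 0% = DMSO-treated cells and 100% = wells with medium but no cells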
# Mdm2 MdmX PPI = disrupts the human Mdm2-MdmX interaction. 330,000 compounds, 3% hits. inhibition, % at 8 µM. O15151+Q00987. SaOS-2 split-luciferase Mdm2/MdmX complementation, luminescence;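 active means inhibition of at least 50% at 8 µM in the primary screen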
# Target sequence (O15151 whole entry, looked up): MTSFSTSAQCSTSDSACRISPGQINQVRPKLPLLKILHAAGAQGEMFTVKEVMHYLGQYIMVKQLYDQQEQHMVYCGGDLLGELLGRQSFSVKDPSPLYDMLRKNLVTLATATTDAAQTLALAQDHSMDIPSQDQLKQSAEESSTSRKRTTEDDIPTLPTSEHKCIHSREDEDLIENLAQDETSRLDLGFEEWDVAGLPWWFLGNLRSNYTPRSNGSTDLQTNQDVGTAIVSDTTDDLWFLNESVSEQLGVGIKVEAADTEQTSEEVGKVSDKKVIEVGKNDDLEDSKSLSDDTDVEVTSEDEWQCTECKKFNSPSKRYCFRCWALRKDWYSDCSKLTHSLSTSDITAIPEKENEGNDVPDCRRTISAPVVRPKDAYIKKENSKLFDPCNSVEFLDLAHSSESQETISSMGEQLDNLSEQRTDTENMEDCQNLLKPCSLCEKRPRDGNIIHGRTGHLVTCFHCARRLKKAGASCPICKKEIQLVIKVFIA
# Target sequence (Q00987 whole entry, looked up): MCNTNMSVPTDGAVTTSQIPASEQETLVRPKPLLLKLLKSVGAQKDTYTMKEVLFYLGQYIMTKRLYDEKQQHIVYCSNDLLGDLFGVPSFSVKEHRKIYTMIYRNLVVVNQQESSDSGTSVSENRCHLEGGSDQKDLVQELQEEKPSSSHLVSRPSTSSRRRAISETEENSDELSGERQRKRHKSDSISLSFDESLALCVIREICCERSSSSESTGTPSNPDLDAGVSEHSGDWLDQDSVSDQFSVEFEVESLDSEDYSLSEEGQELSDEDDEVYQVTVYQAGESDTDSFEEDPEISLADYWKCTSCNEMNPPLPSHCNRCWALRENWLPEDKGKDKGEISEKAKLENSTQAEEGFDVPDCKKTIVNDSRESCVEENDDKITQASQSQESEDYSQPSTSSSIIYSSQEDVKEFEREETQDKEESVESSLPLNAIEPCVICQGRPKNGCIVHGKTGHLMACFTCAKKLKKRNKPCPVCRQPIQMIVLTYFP
# Mdm2-MdmX conf = confirmation of human Mdm2/MdmX interaction inhibitors; shares compounds with Mdm2 MdmX PPI; Mdm2-MdmX binding, luminescent assay; inhibition, % at 8 µM; 10,000 compounds, 55% hits; AID 489028; in the data active means inhibition above about 40%
# FLuc counter = full-length luciferase inhibition in Mdm2/MdmX counter-screen | shares compounds with Mdm2 MdmX PPI | 6,200 compounds, 77% hits | SaOS-2 full-length luciferase counterscreen, luminescence | inhibition, % at 8 µM;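 active means mean inhibition at 8 µM reaching about 37%, which flags the compound as non-specific, limit read from the data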;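 further: p53-null SaOS-2 cells with luciferase driven by a doxycycline-inducible promoter; compound on cells about two nights before reading with doxycycline added after day one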
# Starred values were filed as active, the others as inactive; . = no result given. In the library only some 4.1% were active in any assay of this set; here they are far more common.
SMILES,aSyn UTR inh,KLF5 inhibitor,697 NFkB inh,Jurkat NFkB inh,Gli-Sufu antag,Mdm2 MdmX PPI,Mdm2-MdmX conf,FLuc counter
CCOC(=O)c1c(C)oc2c1cc(O)c1ccccc12,-104,10,-5,3,5,-199,.,.
Cc1cc(C)nc(N/C(=N\S(=O)(=O)Cc2ccccc2)Nc2ccccc2Br)n1,44,-6,-53,6,8,52*,55*,104*
O=C(COC(=O)Cn1[nH]c(=O)c2ccccc2c1=O)NNC(=O)c1ccccc1,.,.,14,-12,-2,12,.,.
COc1cc2cc(CN(CCc3cccc(C)c3)C(=S)NCCCN(C)C)c(=O)[nH]c2cc1OC,0,6,1,15,12,52*,26,.
Cc1ccc2oc(C(=O)N(C)CCC(O)c3ccccc3)c(C)c2c1 (stereo not given),-10,-7,-23,4,-15,-8,.,.
COc1ccccc1NC(=O)c1sc2ncn(CC(=O)Nc3ccccc3)c(=O)c2c1C,11,1,5,27,43,55*,5,.
COc1ccc2c(c1)C1(Nc3ccccc3-c3nc4ccccc4n31)C(=O)N2C (stereo not given),.,-3,-26,-10,12,76*,81*,46*
Cc1cccc(NC(=O)c2ccc(C(=O)Nc3cccc(C)c3)nc2)c1,-12,-8,-26,19,13,56*,52*,56*
O=C(CC1(O)C(=O)N(Cc2ccccc2)c2ccccc21)c1ccncc1 (stereo not given),18,-31,-34,5,8,17,.,.
CC(C)=CCc1c(O)cc2oc3c(CC=C(C)C)c(O)c(O)c(CC=C(C)C)c3c(=O)c2c1O,62*,.,-43,-7,28,100*,43*,47*
COc1cccc(Cn2nnc(C(=O)NCCc3ccc(Cl)cc3)c2N)c1,8,-53,8,3,6,21,.,.
CCc1ccc(NC(=O)c2cc(C)on2)cc1,-44,-113,-119,-145,-55,-106,.,.
c1ccc(C2=Nn3c(nnc3-c3ccncc3)SC2)cc1,25,-1,.,.,-11,.,.,.
CCCC(=O)N(Cc1cc(=O)[nH]c2ccccc12)c1ccc(C)cc1C,-10,-31,-20,-7,-1,7,.,.
O=C(NCc1ccccc1F)c1ccc2c(c1)OCO2,-37,-30,3,-13,-12,-40,.,.
C/C(Cl)=C\Cn1c(O)c(N=NC(N)=S)c2cc(Br)ccc21,70*,-8,18,5,13,75*,49*,74*
CC(C)(C)n1nc(Cc2cccc3ccccc23)c2c(N)ncnc21,12,.,-76,4,10,54*,23,.
COc1ccc(CCNC(=O)Cn2nnc(C(=O)Nc3cccc(C)c3C)c2N)cc1OC,20,-52,12,-3,-10,16,.,.
CCCCCCSc1ccc(-c2nc3ccc(C)cn3c2NCc2ccccc2)cc1OC,-14,.,-19,-11,2,49,.,.
COCCCN1C(=O)c2ccc(C(=O)NCCc3ccccc3)cc2C1=O,-33,-211,-121,-17,-21,-11,.,.
Cc1ccc(C(C)C)c(OCCNCCc2ccccc2)c1,-10,-19,-63,-5,25,51*,26,.
COc1ccccc1-c1cc(C(F)(F)F)nc(S(=O)(=O)CCCC(=O)Nc2cc(C)on2)n1,-65,-4,-239,27,1,100*,99*,33
O=C1/C(=C/c2ccco2)SC(=S)N1CCC(=O)N1CCCCC1CCO (stereo not given),-48,-20,1,14,.,46,.,.
Cc1cc(C)c2nc(SCC(=O)N3CC(=O)Nc4ccccc43)c(C#N)cc2c1,67*,-2,-128,49,41,69*,71*,112*
Cc1oc(-c2ccccc2)nc1C(=O)O,-23,-18,-11,4,5,77*,-20,.
SMILES,aSyn UTR inh,KLF5 inhibitor,697 NFkB inh,Jurkat NFkB inh,Gli-Sufu antag,Mdm2 MdmX PPI,Mdm2-MdmX conf,FLuc counter
COc1ccc(CNC(=O)C/C(C)=N/NC(=O)c2ccc(OC)cc2OC)cc1,2,15,-7,-4,-12,2,.,.
Cc1ccc(C(=O)N2N=C(c3ccc(Br)cc3)CC2c2ccccc2O)cc1 (stereo not given),-7,4,-12,-15,25,75*,2,.
Cc1occc1C(=O)NN1C(=O)C2C3CCC(O3)C2C1=O (stereo not given),20,-4,14,-6,2,-44,.,.
CC(C)(C)c1ccc(Cn2nc(CC(=O)O)c3ccccc3c2=O)cc1,-2,-4,7,12,-2,-40,.,.
O=C(OCC(=O)N1CCCC1)c1ccc(S(=O)(=O)Nc2ccccc2)cc1,8,-18,-4,-1,-20,2,.,.
CC(C)(C)OC(=O)NCCc1nnc(S(=O)(=O)Cc2ccc(Cl)cc2Cl)o1,4,-9,4,23,7,77*,59*,5
CCCN(C(=O)CCl)C1=CCCCC1,-44,-21,-2,-5,-6,85*,27,.
CCn1c(=O)n(CC)c2cc(N3CCCC3)c(NC(=O)c3cc(Cl)ccc3OC)cc21,-4,-8,-14,-22,17,64*,21,.
CCOC(=O)c1c(NC(=O)CN2C(=O)NC(C)(c3ccccc3)C2=O)sc(C)c1C (stereo not given),35,-33,18,3,1,71*,58*,45*
O=C(NCC1CCCCC1)C1(CC2CC(c3cccc(Br)c3)=NO2)CCNCC1 (stereo not given),3,-11,0,-5,1,79*,34,.
CS(=O)(=O)N(CC(=O)Nc1cccc(F)c1)c1cccc([N+](=O)[O-])c1,-10,-16,-22,-9,9,2,.,.
Cc1ccc(C2(C)NC(=O)N(CC(=O)NCCN3C(=O)S/C(=C\c4cccnc4)C3=O)C2=O)cc1 (stereo not given),.,.,.,.,-10,.,.,.
c1ccc2c(c1)CCc1ccccc1C2=C1CCNCC1,2,.,-2,4,8,67*,49*,73*
CCN(CC)S(=O)(=O)c1ccc(NC(=O)c2cc(-c3cccs3)nc3ccccc23)cc1,-2,-28,35,9,-6,50*,23,.
CCc1[nH]nc(C(=O)N2CCCC(N3CCN(c4ccccc4C)CC3)C2)c1C (stereo not given),17,-9,-4,-8,25,-11,.,.
CCc1nc(SCC(=O)Nc2c(C)nn(C)c2C)c2cnn(-c3ccccc3)c2n1,-26,12,.,.,.,.,.,.
CC(C)C[C@]1(c2ccccc2)ON(c2ccccc2C(F)(F)F)C1=O,.,.,16,14,-15,49,.,.
